Experimental findings from PubChem BioAssay (Tox21) are described below.

The structures appear in SMILES notation. The source made the active and inactive calls. A call without a number means that no potency is given here. Unless noted, calls come from the whole dose curve.

One assay has as its system thyroid hormone receptor (rat, GH3 cells). The experiment in a line: qHTS assay to identify small molecule agonists of the thyroid receptor (TR) signaling pathway (AID 743066). The following applies: GH3.TRE-Luc cells, TR agonist luciferase, 24 h; series mostly up to 83.9 µM. On the technique in general: Quantitative high-throughput screening tests each substance at several concentrations.
With `CC(C)=CCN1CC[C@]2(C)c3cc(O)ccc3C[C@H]1[C@H]2C`, the Potency result was “inactive”.

For `CN[C@@]1(c2ccccc2Cl)CCCCC1=O`, the Potency result was “inactive”.

Take `CCNC1(c2cccs2)CCCCC1=O` (stereo unspecified): the Potency result was “inactive”.

Take `CNC(C)CC1CCCCC1` (stereo unspecified): the Potency entry is “inactive”.

Regarding `CCC1(c2ccccc2)C(=O)NC(=O)N(C)C1=O` (stereo unspecified), the Potency result is “inactive”.

As for `CNC(C)Cc1ccccc1` (stereo unspecified), the Potency entry was “inactive”.

As for `CN[C@@H](C)Cc1ccccc1`, the Potency entry is “inactive”.

Turning to `CCCCNC(C)(C)[P+](=O)O`, the Potency entry was “inactive”.

For the compound `O=C1C[C@@H]2OCC=C3CN4CC[C@]56c7ccccc7N1[C@H]5[C@H]2[C@H]3C[C@H]46` (tested in a mixture with another compound), the Potency result is “inactive”.

For `O=c1ccc2cc(O[C@@H]3O[C@H](CO)[C@@H](O)[C@H](O)[C@H]3O)c(O)cc2o1`, the Potency entry was “inactive”.

As to `C/C=C(\CC)C(=O)NC(N)=O`, the Potency result was “inactive”.

In the case of `C[C@]12CCC(=O)C[C@@H]1CC[C@@H]1[C@@H]2CC[C@@]2(C)[C@H]1CC[C@]2(C)O`, the Potency entry was “inactive”.

Regarding `Cc1nnc2n1-c1ccc(Cl)cc1C(c1ccccc1)=NC2`, the Potency result is “inactive”.

For the compound `N#CC(C#N)=Cc1cc(O)c(O)c(O)c1`, the Potency entry was “inactive”.

As to `O=C(O)CCCO`, the Potency result is “inactive”.

On to `Oc1ccc2c3c1O[C@H]1[C@@H](O)C=C[C@H]4[C@H](C2)NCC[C@@]341`, for which the Potency result is “inactive”.

Turning to `O=P1(N(CCCl)CCCl)NC(OO)CCO1` (stereo unspecified), the Potency entry is “inactive”.

For the compound `COC(=O)[C@H]1[C@@H](OC(=O)c2ccccc2)C[C@@H]2CC[C@H]1N2C`, the Potency result was “inactive”.

`O=C1CN=C(c2ccccc2)c2cc(Cl)ccc2N1`: the Potency result was “inactive”.

Turning to `C=C[C@H]1CN2CC[C@H]1C[C@H]2[C@H](OC(=O)OCC)c1ccnc2ccc(OC)cc12`, the Potency entry is “inactive”.

Regarding `CCc1cc(OC)c(C[C@@H](C)N)cc1OC`, the Potency entry was “inactive”.

Turning to `C[C@]12CC[C@H]3[C@@H](CCC4=C(Cl)C(=O)CC[C@@]43C)[C@@H]1CC[C@@H]2O`, the Potency entry was “inactive”.

With `C[C@@H]1[C@@H]2Cc3ccc(O)cc3[C@@]1(C)CCN2CC1CC1`, the Potency result was “inactive”.

Turning to `C[C@@H]1[C@H]2Cc3ccc(O)cc3[C@]1(C)CCN2C`, the Potency entry was “inactive”.

Consider `CC(C)C[C@H]1C(=O)N2CCC[C@H]2[C@]2(O)O[C@](NC(=O)[C@@H]3C[C@@H]4c5cccc6[nH]cc(c56)C[C@H]4N(C)C3)(C(C)C)C(=O)N12`, for which the Potency result was “inactive”.

As for `C=CCC1([C@@H](C)CCC)C(=O)NC(=O)NC1=O`, the Potency result was “inactive”.

As to `CC[C@H]1[C@@H]2C[C@H]3[C@@H]4N(C)c5ccccc5[C@]45C[C@@H](C2[C@H]5O)N3[C@@H]1O` (stereo partly specified), the Potency result was “inactive”.

For the compound `CC(N)Cc1ccc2c(c1)OCO2` (stereo unspecified), the Potency result was “inactive”.

`CN1c2ccccc2C(NCCCCCCC(=O)O)c2ccc(Cl)cc2S1(=O)=O` (stereo unspecified): the Potency result was “inactive”.

On to `CN[C@]1(c2ccccc2Cl)CCCCC1=O`, for which the Potency entry is “inactive”.

Regarding `CC(=O)[C@@]1(O)CC[C@H]2[C@@H]3CCC4=CC(=O)CC[C@]4(C)C3(F)[C@@H](O)C[C@@]21C` (stereo partly specified), the Potency entry is “inactive”.

In the next assay the target is Estrogen receptor (Homo sapiens) (UniProt P03372). The experiment in a line: qHTS assay to identify small molecule antagonists of the estrogen receptor alpha (ER-alpha) signaling pathway (AID 743069; active = well fitted curve in the direction sought with a large enough effect in the signal ratio in the repeat runs, not every such curve was filed as active; inconclusive = weak or mixed curves, or effect the other way; inactive = no such curve, though single readings can be large or run the other way; the % refers to the signal ratio; note: potency is the fitted concentration of half-maximal effect). The following applies: HEK293 ER-alpha-UAS-bla, beta-lactamase ratio, antagonist mode; series mostly up to 69.4 µM. The essentials: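 Estradiol-stimulated ER-alpha-UAS-bla HEK293 cells, 18 hr compound exposure at 37C. LiveBLAzer B/G substrate, 2 hr RT, fluorescence read.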
Estrogen receptor (Homo sapiens), sequence (P03372 whole entry, looked up): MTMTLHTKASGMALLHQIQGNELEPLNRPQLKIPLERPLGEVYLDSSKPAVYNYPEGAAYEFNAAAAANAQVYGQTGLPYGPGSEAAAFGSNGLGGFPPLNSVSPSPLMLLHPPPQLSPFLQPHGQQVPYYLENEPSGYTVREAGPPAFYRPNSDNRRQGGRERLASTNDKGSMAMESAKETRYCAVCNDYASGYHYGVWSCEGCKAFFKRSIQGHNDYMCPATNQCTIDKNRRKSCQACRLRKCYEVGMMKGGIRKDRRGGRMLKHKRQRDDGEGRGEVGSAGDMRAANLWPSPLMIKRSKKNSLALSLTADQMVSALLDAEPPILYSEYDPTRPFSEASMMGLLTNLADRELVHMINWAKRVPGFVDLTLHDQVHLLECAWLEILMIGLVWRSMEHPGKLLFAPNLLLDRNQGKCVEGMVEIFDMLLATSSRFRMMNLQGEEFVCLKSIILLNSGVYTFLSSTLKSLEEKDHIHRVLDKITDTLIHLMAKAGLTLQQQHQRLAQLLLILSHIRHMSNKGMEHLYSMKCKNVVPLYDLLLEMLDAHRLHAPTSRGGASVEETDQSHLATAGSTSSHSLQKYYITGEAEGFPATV
Consider `CC(C)=CCN1CC[C@]2(C)c3cc(O)ccc3C[C@H]1[C@H]2C`, for which the Potency entry was “inactive”.

As for `CN[C@@]1(c2ccccc2Cl)CCCCC1=O`, the Potency result was “inactive”.

Turning to `CCNC1(c2cccs2)CCCCC1=O` (stereo unspecified), the Potency entry was “inactive”.

Regarding `CNC(C)CC1CCCCC1` (stereo unspecified), the Potency result was “inactive”.

On to `COc1cc([C@@H]2c3cc4c(cc3[C@@H](O)[C@H]3COC(=O)[C@H]23)OCO4)cc(OC)c1O`, for which the Potency result is “inactive”.

Turning to `CN1CC[C@@]23CCCC[C@@H]2[C@@H]1Cc1ccc(O)cc13`, the Potency entry is “inactive”.

For `CCCCNC(C)(C)[P+](=O)O`, the Potency entry is “inactive”.

In the case of `C/C=C(\CC)C(=O)NC(N)=O`, the Potency entry was “inactive”.

With `Cc1nnc2n1-c1ccc(Cl)cc1C(c1ccccc1)=NC2`, the Potency was 21.3 µM [inconclusive] (active).

Turning to `CCCSc1cc(OC)c(CCN)cc1OC`, the Potency result was “inactive”.

Regarding `O=P1(N(CCCl)CCCl)NC(OO)CCO1` (stereo unspecified), the Potency entry is “inactive”.

Take `COC(=O)[C@H]1[C@@H](OC(=O)c2ccccc2)C[C@@H]2CC[C@H]1N2C`: the Potency entry was “inactive”.

As for `O=C1CN=C(c2ccccc2)c2cc(Cl)ccc2N1`, the Potency result was “inactive”.

Regarding `CC(C)[C@H]1C(=O)N2CCC[C@H]2[C@]2(O)O[C@](NC(=O)[C@@H]3C[C@@H]4c5cccc6[nH]cc(c56)C[C@H]4N(C)C3)(C(C)C)C(=O)N12`, the Potency entry was “inactive”.

`CC(C)C[C@H]1C(=O)N2CCC[C@H]2[C@]2(O)O[C@](NC(=O)[C@@H]3C[C@@H]4c5cccc6[nH]cc(c56)C[C@H]4N(C)C3)(C(C)C)C(=O)N12`: the Potency result is “inactive”.

In the case of `C=CCC1([C@@H](C)CCC)C(=O)NC(=O)NC1=O`, the Potency entry was “inactive”.

For `C[C@@H](Cc1ccccc1)NCCC(c1ccccc1)c1ccccc1`, the Potency result is “inactive”.

Regarding `CC[C@H]1[C@@H]2C[C@H]3[C@@H]4N(C)c5ccccc5[C@]45C[C@@H](C2[C@H]5O)N3[C@@H]1O` (stereo partly specified), the Potency entry is “inactive”.

Regarding `CN1c2ccccc2C(NCCCCCCC(=O)O)c2ccc(Cl)cc2S1(=O)=O` (stereo unspecified), the Potency entry is “inactive”.

As to `CN[C@]1(c2ccccc2Cl)CCCCC1=O`, the Potency entry was “inactive”.

Tested on in a further assay: not listed separately
The experiment in a line: qHTS assay to identify small molecule antagonists of the estrogen receptor alpha (ER-alpha) signaling pathway - cell viability counter screen (AID 743074).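 Note: HEK293 cells carrying ER-alpha-UAS-bla reporter stimulated with 17beta-estradiol; nearly all actives have a fitted effect of over 45% in size.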 Note: potency is the fitted concentration of half-maximal effect. The following applies: ERalpha-bla HEK293 viability, CellTiter-Glo luminescence, 18 h; series mostly up to 69.4 µM.
Turning to `CC(C)=CCN1CC[C@]2(C)c3cc(O)ccc3C[C@H]1[C@H]2C`, the Potency result was “inactive”.

`CN[C@@]1(c2ccccc2Cl)CCCCC1=O`: the Potency result is “inactive”.

As for `CCNC1(c2cccs2)CCCCC1=O` (stereo unspecified), the Potency result is “inactive”.

On to `CNC(C)CC1CCCCC1` (stereo unspecified), for which the Potency entry is “inactive”.

Consider `COc1cc([C@@H]2c3cc4c(cc3[C@@H](O)[C@H]3COC(=O)[C@H]23)OCO4)cc(OC)c1O`, for which the Potency result is “inactive”.

Take `CN1CC[C@@]23CCCC[C@@H]2[C@@H]1Cc1ccc(O)cc13`: the Potency entry is “inactive”.

For the compound `CNC(C)Cc1ccccc1` (stereo unspecified), the Potency entry is “inactive”.

For `CN[C@@H](C)Cc1ccccc1`, the Potency result is “inactive”.

For `O=C1C[C@@H]2OCC=C3CN4CC[C@]56c7ccccc7N1[C@H]5[C@H]2[C@H]3C[C@H]46` (tested in a mixture with another compound), the Potency result was “inactive”.

Take `O=c1ccc2cc(O[C@@H]3O[C@H](CO)[C@@H](O)[C@H](O)[C@H]3O)c(O)cc2o1`: the Potency entry was “inactive”.

Consider `C/C=C(\CC)C(=O)NC(N)=O`, for which the Potency entry is “inactive”.

For the compound `C[C@]12CCC(=O)C[C@@H]1CC[C@@H]1[C@@H]2CC[C@@]2(C)[C@H]1CC[C@]2(C)O`, the Potency entry was “inactive”.

On to `Cc1nnc2n1-c1ccc(Cl)cc1C(c1ccccc1)=NC2`, for which the Potency entry is “inactive”.

As for `N#CC(C#N)=Cc1cc(O)c(O)c(O)c1`, the Potency entry is “inactive”.

Turning to `CCCSc1cc(OC)c(CCN)cc1OC`, the Potency result was “inactive”.

Take `O=C(O)CCCO`: the Potency entry was “inactive”.

For the compound `O=P1(N(CCCl)CCCl)NC(OO)CCO1` (stereo unspecified), the Potency entry was “inactive”.

As to `COC(=O)[C@H]1[C@@H](OC(=O)c2ccccc2)C[C@@H]2CC[C@H]1N2C`, the Potency entry was “inactive”.

For the compound `O=C1CN=C(c2ccccc2)c2cc(Cl)ccc2N1`, the Potency entry is “inactive”.

For `CCc1cc(OC)c(C[C@@H](C)N)cc1OC`, the Potency entry was “inactive”.

Take `CC(C)[C@H]1C(=O)N2CCC[C@H]2[C@]2(O)O[C@](NC(=O)[C@@H]3C[C@@H]4c5cccc6[nH]cc(c56)C[C@H]4N(C)C3)(C(C)C)C(=O)N12`: the Potency entry is “inactive”.

In the case of `C[C@]12CC[C@H]3[C@@H](CCC4=C(Cl)C(=O)CC[C@@]43C)[C@@H]1CC[C@@H]2O`, the Potency result was “inactive”.

For `Clc1ccc(C(Cn2ccnc2)OCc2csc3c(Cl)cccc23)c(Cl)c1` (stereo unspecified), the Potency result is “inactive”.

Consider `C[C@@H]1[C@@H]2Cc3ccc(O)cc3[C@@]1(C)CCN2CC1CC1`, for which the Potency result was “inactive”.

As for `C[C@@H]1[C@H]2Cc3ccc(O)cc3[C@]1(C)CCN2C`, the Potency entry was “inactive”.

With `CC(C)C[C@H]1C(=O)N2CCC[C@H]2[C@]2(O)O[C@](NC(=O)[C@@H]3C[C@@H]4c5cccc6[nH]cc(c56)C[C@H]4N(C)C3)(C(C)C)C(=O)N12`, the Potency result is “inactive”.

Turning to `[H+].[H+].[Hg+2].[O-]B([O-])[O-].[c-]1ccccc1`, the Potency is 6.01 µM (active).

Consider `C=CCC1([C@@H](C)CCC)C(=O)NC(=O)NC1=O`, for which the Potency result is “inactive”.

Consider `c1ccc2c(c1)Sc1ccccc1N2C[C@@H]1CN2CCC1CC2`, for which the Potency entry is “inactive”.

In the case of `C[C@@H](Cc1ccccc1)NCCC(c1ccccc1)c1ccccc1`, the Potency result was “inactive”.

As to `CC[C@H]1[C@@H]2C[C@H]3[C@@H]4N(C)c5ccccc5[C@]45C[C@@H](C2[C@H]5O)N3[C@@H]1O` (stereo partly specified), the Potency result was “inactive”.

Regarding `CC(N)Cc1ccc2c(c1)OCO2` (stereo unspecified), the Potency result was “inactive”.

As for `CN1c2ccccc2C(NCCCCCCC(=O)O)c2ccc(Cl)cc2S1(=O)=O` (stereo unspecified), the Potency result is “inactive”.

`C[C@]12CC[C@@H]3c4ccc(OC(=O)N(CCCl)CCCl)cc4CC[C@H]3[C@@H]1CC[C@@H]2OP(=O)(O)O`: the Potency entry was “inactive”.

Turning to `CC(=O)[C@@]1(O)CC[C@H]2[C@@H]3CCC4=CC(=O)CC[C@]4(C)C3(F)[C@@H](O)C[C@@]21C` (stereo partly specified), the Potency entry was “inactive”.
